This note sets out measurements from PubChem BioAssay AID2763 (National Center for Advancing Translational Sciences (NCATS), 2010).

Records with an inconclusive call do not appear. Values without a mark were called inactive. Active and inactive are the calls of the source. The call rests on the fitted dose curve; in most records, active means well fitted inhibition curve with a large enough effect; inconclusive means small, poorly fitted or top-dose-only effect, or effect the other way; inactive means no such curve, though single readings can be large or run the other way.
On the % scale 0 is the no-effect control and ±100 the full control effect; potency means the concentration at half of the fitted maximal effect.

The test is described as follows: Concentration response confirmation VP16 counterscreen for inhibitors of ROR gamma transcriptional activity. Further: nearly all actives have a fitted effect of over 70% in size. The note with it: Drosophila S2 Gal4-VP16 UAS-luciferase, luminescence, 20 h; series mostly up to 46.1 µM; activity change, negative = inhibition: at the top concentration. In a few lines:
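Drosophila Schneider cells stably carrying Gal4-VP16 under metallothionein promoter plus UAS-Photinus luciferase. Compound preincubated 1 hr, then 700 uM copper sulfate induction for 20 hr at ambient temperature; luminescence read.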
Take `Cc1oc(-c2ccccc2Cl)nc1CSCC(=O)O`: the Potency was 7.91 µM (active). As for `O=C(O)/C=C/C(=O)Nc1ccccc1SC(F)(F)F`, the “activity change, negative = inhibition” value was 4.95%. For the compound `CN1CCN(C(=O)CCN2C(=O)/C(=C\c3ccccc3F)SC2=S)CC1`, the “activity change, negative = inhibition” value is 0.859%. As for `Cc1nc2c(-c3ccc(F)cc3)cnn2c(N)c1-c1ccccc1`, the Potency is 0.281 µM (active). As to `c1csc(CCNc2ncnc3sc4c(c23)CCC4)c1`, the Potency was 25 µM (active). In the case of `Cc1ccccc1NC(=O)CCN1CCN(C)CC1`, the “activity change, negative = inhibition” value was -2.88%. On to `CC(C)CC(=O)NS(=O)(=O)c1ccc(N)cc1`, for which the “activity change, negative = inhibition” value is -12.3%. Take `Cc1sc2ncnc(Sc3nnc4sc5ccccc5n34)c2c1C`: the “activity change, negative = inhibition” value is -7.34%.

As for `CCOC(=O)[C@@H]1[C@H]2COc3ccc(Br)cc3[C@@H]2N2C(=O)N(c3ccccc3)C(=O)[C@@]12C`, the “activity change, negative = inhibition” value is 17.3%. The same measure, in the same setting: under `CC(C)(C)c1cc(C(=O)N2CCc3ccccc32)ccn1` stands 4.76%. Regarding `Cc1ccc(Oc2nc(-c3ccccn3)nc3ccccc23)cc1`, the Potency is 3.53 µM (active). For `COc1cccc(Cn2c(NCc3ccco3)nc3c2c(=O)n(C)c(=O)n3C)c1`, the Potency was 2.81 µM (active).

In the case of `OCCNc1nc2ccccc2n1-c1ncnc2sc3c(c12)CCC3`, the Potency was 15.8 µM (active). As for `CNC(=O)NC(=O)CSc1nc2cc(C(=O)OC)ccc2c(=O)n1-c1ccccc1`, the Potency was 25 µM (active). For `COc1ccc(Cl)c(Cn2c(NCc3ccco3)nc3c2c(=O)n(C)c(=O)n3C)c1`, the Potency is 1.99 µM (active).

For the compound `CCN(CC(=O)Nc1ccc2c(c1)CCC2)Cc1nc2ccccc2c(=O)[nH]1`, the Potency is 15.8 µM (active). On to `COc1ccc(/C=C/C(=O)NC(=S)NCC2CCCO2)cc1` (stereo not given), for which the Potency is 14.1 µM (active). As for `Fc1cccc2sc(Nc3nnc(-c4ccco4)o3)nc12`, the Potency is 6.28 µM (active). Regarding `Cc1ccc(-c2noc(CCC(=O)N(C)c3ccccc3C)n2)cc1`, the “activity change, negative = inhibition” value was 3.03%. In the case of `O=c1c2cc(Br)ccc2[nH]c(=S)n1Cc1cccnc1`, the Potency is 11.2 µM (active). On to `CCn1cc(C(=O)O)c(=O)c2cc(F)c(N3CCN(C(=S)NC(=O)c4ccccc4C)CC3)cc21`, for which the “activity change, negative = inhibition” value is 6.87%. Turning to `CCOc1ccc(C(=O)Nc2nc3ccccc3[nH]2)cc1OCC`, the Potency is 12.5 µM (active). For the compound `CCOC(=O)Cn1c(CN2CCc3ccccc3C2)nc2c1c(=O)n(C)c(=O)n2C`, the Potency is 3.15 µM (active). The same measure, in the same setting: for `COc1cc(CNS(=O)(=O)c2ccc3c(c2)CC(C)N3C(=O)C2CCC2)cc(OC)c1OC` (stereo not given) the value was 9.96 µM (active); for `COCC1CCCCN1C(=O)c1cc(COc2ccc3ncccc3c2)on1` (stereo not given), 7.05 µM (active). On to `COc1ccc(-c2cc(-c3nnc(COC(=O)c4ccncc4)o3)c3ccccc3n2)cc1OC`, for which the “activity change, negative = inhibition” value was -17.6%.

For `COc1cc(C(=O)NC2CC(C)(C)Cc3c2cnn3-c2ccccc2)cc(OC)c1OC` (stereo not given), the “activity change, negative = inhibition” value was -6.83%.

For the compound `Cc1ccc(NC2=C(Cl)C(=O)OC2OC(=O)c2ccco2)cc1` (stereo not given), the “activity change, negative = inhibition” value was -1.27%. For `Cc1ccc(OCCn2cc(C(=S)N3CCCC3)c3ccccc32)cc1C`, the Potency was 25 µM (active). On to `O=C(NC(=S)Nc1nc(-c2ccc(Br)cc2)cs1)c1cccnc1`, for which the “activity change, negative = inhibition” value was 16.3%. For `O=C1NC2=C(C(=O)CCC2)C(c2ccccc2)N1` (stereo not given), the “activity change, negative = inhibition” value was 4.06%. Consider `Cc1ccccc1C(=O)OC1OC(=O)C(Cl)=C1Nc1ccccc1` (stereo not given), for which the “activity change, negative = inhibition” value was 11.1%. For `CN(C)S(=O)(=O)c1ccc(NC(=O)/C=C/c2ccccc2Cl)cc1`, the “activity change, negative = inhibition” value was -7.71%. Consider `COc1ccc2oc(=O)c(C(=O)Nc3ccccc3C)cc2c1`, for which the Potency is 7.91 µM (active). Consider `O=C(CCCN1C(=O)/C(=C/c2ccccc2Cl)SC1=S)Nc1cccnc1`, for which the Potency is 14.1 µM (active).
